Holding throughout (assay): NCI-60 one-dose screen, 48 h (100 = growth as untreated, 0 = no growth, -100 = all killed)
What all share (details): 10 µM unless noted

In experiment [1] the test system is NCI-H23 lung.
The subject of experiment [2] is NCI-H226 lung.
The subject of experiment [3] is NCI-H322M lung.
The test system of experiment [4] is HOP-62 NSCLC.
Experiment [5] concerns NCI-H460 lung.
Experiment [6] relates to HOP-92 NSCLC.
Experiment [7] relates to NCI-H522 lung.
Experiment [8] deals with A549/ATCC NSCLC.
In experiment [9] the test system is 786-0 renal.
The test system of experiment [10] is COLO 205 colon.
Experiment [11] relates to DU-145 prostate.
The test system of experiment [12] is K-562 leukemia.
Experiment [13] relates to MALME-3M melanoma.
For experiment [14], the system named is MDA-MB-231 breast.
Experiment [15] relates to RXF 393 renal.
Experiment [16] relates to SF-268 CNS.
The subject of experiment [17] is SF-295 CNS.
Experiment [18] concerns SF-539 CNS.
For experiment [19], the system named is UACC-257 melanoma.
The test system of experiment [20] is M14 melanoma.

SMILES strings stand for the structures. About 83,000 compounds went through this panel and 20% of them were active in at least one assay; those are over-represented in the sample as a whole.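 Each cell line was grown in a 96-well plate and treated with one concentration of compound for 48 hours. Values below 10 were considered active.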 Unmarked numbers belong to inactive results. Calls of active or inactive are those of the source.

`O=C(/C=C/c1ccc[nH]1)c1ccc(-n2ccc(C(F)(F)F)n2)cc1`: the growth in experiment [1] was 90.1%; in experiment [2], 91.5%; in [3], 72.4%; in experiment [4] it was 104%; in experiment [5] it was 99.1%; in experiment [6], 96.3%. Further, the growth in experiment [7] was -6.16% (active); in experiment [8], 50.6%; in experiment [9] it was 45.4%; in experiment [10], 122%; in [11] it was 96.4%; in experiment [12] it was 68.1%. In addition, the growth in [13] is 86%; in experiment [14], 22.7%; in experiment [15], 50%; in [16] it was 34.2%; in experiment [17] it was 70.2%; in [18], 14.3%. Further, the growth was 96.7% in [19] and 94.5% in experiment [20].

For the compound `CC(O)/C=C/C=C/C(O)CC/C=C/C(=O)NCC(C)(C)O` (stereo not given), the growth in experiment [1] is 95.3%; in experiment [2], 108%; in experiment [3] it was 106%; in [4], 110%; in experiment [5] it was 101%; in experiment [6], 96.1%. The growth in [7] was 79.4%; in experiment [8], 96.1%; in [9], 109%; in experiment [10], 118%; in experiment [11], 106%; in experiment [12] it was 72.8%. The growth in [13] is 112%; in [14] it was 111%; in experiment [15], 121%; in experiment [16], 108%; in [17], 107%; in experiment [18], 109%. For the same compound, the growth is 91.5% in [19] and 101% in experiment [20].

For `CC1(C)NCCC[C@]2(C)[C@H]3CC=C4[C@@H]5C[C@@](C)(CO)CC[C@]5(C)CC[C@@]4(C)[C@]3(C)CC[C@@H]12`, the growth is 81.3% in experiment [1]; 83.9% in experiment [2]; 81.7% in [3]; 88.8% in experiment [4]; 4.29% (active) in [5]; 38.3% in experiment [6]. For the same compound, the growth in experiment [7] was 73.8%; in experiment [8] it was 51%; in experiment [9], 55.5%; in [10], -4.98% (active); in experiment [11], 75.6%; in experiment [12] it was 9.28% (active). Further, the growth in experiment [13] was 57%; in experiment [14], 58%; in experiment [15], 57.8%; in experiment [16], 67.1%; in experiment [17], 64.1%; in experiment [18] it was 64.6%. Further, the values for the growth in experiment [19] and in experiment [20] were 55.1% and 33.6%, respectively.

Take `Cc1c(C(=O)NO)sc2ncnc(Nc3ccc(NC(=S)Nc4ccccc4)cc3)c12`: the growth was 96.5% in experiment [1]; 104% in experiment [2]; 107% in experiment [3]; 101% in experiment [4]; 102% in experiment [5]; 115% in experiment [6]. Besides, the growth in experiment [7] is 92.1%; in experiment [8], 101%; in experiment [9], 99.1%; in experiment [10] it was 113%; in [11], 107%; in [12] it was 103%. Further, the growth was 99.5% in [13]; 95% in experiment [14]; 104% in experiment [15]; 98.2% in experiment [16]; 98.3% in [17]; 100% in experiment [18]. For the same compound, the growth was 99.4% in [19] and 104% in [20].

For `c1ccc(-c2nn(-c3ccccc3)[n+](-c3ccccc3-c3ccccc3)n2)cc1`, the growth was 5.14% (active) in experiment [1]; 28.1% in experiment [2]; 40.6% in experiment [3]; 32.6% in experiment [4]; 5.11% (active) in experiment [5]; -24.4% (active) in experiment [6]. For the same compound, the growth in experiment [7] was -7.02% (active); in [8] it was 17.3%; in experiment [9], 30.8%; in [10] it was -34.5% (active); in experiment [11], 22.8%; in experiment [12] it was 5.29% (active). The growth in [13] is -31.7% (active); in experiment [14], 35.5%; in [15], 10.1%; in experiment [16], 22%; in [17] it was 3.4% (active); in experiment [18] it was 22.9%. The growth in experiment [19] is 9.82% (active); in experiment [20] it was 23.2%.

Turning to `C#CC(=O)Nc1cccc(Nc2nc3c(c(NCc4ccccc4)n2)CCCC3)c1`, the growth in experiment [1] was -61.2% (active); in experiment [2], -31.4% (active); in [3], -56.9% (active); in experiment [4] it was -82.8% (active); in experiment [5] it was -57.8% (active); in experiment [6], -71.7% (active). Also, the growth was -60.7% (active) in [7]; -48.5% (active) in [8]; -90.3% (active) in experiment [9]; -68.9% (active) in [10]; -85.1% (active) in experiment [11]; -22.3% (active) in [12]. The growth in [13] was -64.1% (active); in experiment [14], -71.7% (active); in experiment [15], -99.5% (active); in experiment [16] it was -78.5% (active); in [17], -84% (active); in experiment [18] it was -90.7% (active). In addition, the growth is -90.6% (active) in experiment [19] and -88.2% (active) in [20].

In the case of `CS(=O)(=O)c1ccc(-c2cc(-c3nnc(SCC(=O)Nc4ccc(C(=O)/C=C/c5ccc(Cl)cc5)cc4)n3-c3ccccc3)c3ccccc3n2)cc1`, the growth in experiment [1] is 97.8%; in experiment [2], 94.6%; in experiment [3], 89.8%; in [4], 95.1%; in experiment [5], 99.1%; in [6], 110%. The growth in [7] is 90%; in experiment [8], 91.5%; in [9] it was 93%; in experiment [10], 106%; in experiment [11], 105%; in experiment [12], 89.9%. In addition, the growth in [13] is 104%; in experiment [14], 92.1%; in experiment [15], 92.3%; in experiment [16], 81.7%; in experiment [17] it was 96%; in experiment [18], 87.5%. Besides, the growth in experiment [19] is 107%; in [20], 97.5%.

Source of the values: PubChem BioAssay (NCI).
